Measurements as given in PubChem BioAssay AID504332 (National Center for Advancing Translational Sciences (NCATS), 2011).
About 31,000 (8.9%) of roughly 350,000 compounds were called active. Inconclusive results (about 15%) are left out. Calls come from the whole dose curve; as a rule, active = well fitted inhibition curve with a large enough effect; inconclusive = small, poorly fitted or top-dose-only effect; inactive = no such curve, though single readings can be large or run the other way. Many of the other results were omitted from the sample, so actives are more common in it than they were.

molecular target: Histone-lysine N-methyltransferase EHMT2 (Homo sapiens) (UniProt Q96KQ7); assay: qHTS Assay for Inhibitors of Histone Lysine Methyltransferase G9a; conditions: G9a H3K9 monomethylation, AlphaScreen, 2 h; series mostly up to 59 µM; activity, negative = inhibition: at the top concentration; note: nearly all actives have a fitted effect of over 75% in size
Sequence (Q96KQ7 913-1193 limits assumed): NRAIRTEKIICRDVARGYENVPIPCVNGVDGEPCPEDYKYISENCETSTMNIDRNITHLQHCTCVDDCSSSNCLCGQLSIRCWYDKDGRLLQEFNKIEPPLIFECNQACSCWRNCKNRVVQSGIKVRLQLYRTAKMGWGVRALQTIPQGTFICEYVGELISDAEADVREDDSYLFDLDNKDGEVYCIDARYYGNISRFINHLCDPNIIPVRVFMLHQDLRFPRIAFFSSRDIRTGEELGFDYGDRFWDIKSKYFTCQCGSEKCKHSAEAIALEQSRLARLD
Summary of the method: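 G9a (20 nM) was preincubated 15 min with compound, then reacted 2 h at room temperature with 500 nM biotin-H3K9 peptide and 20 µM SAM. Monomethyl-H3K9 detected by AlphaScreen using anti-H3K9me1 antibody.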
% is set by controls: 0 for no effect and ±100 for the full control effect; potency is the fitted concentration of half-maximal effect.

activity, negative = inhibition, inactive:
CN(C(=O)CSc1nc2ccc(NC(=O)COc3ccccc3)cc2s1)c1ccccc1 -35%, COc1ccc(/C=N/OCc2ccccc2C#N)c(OC)c1 30% [at 102 µM], COc1ccc(-c2onc(C)c2C)cc1S(=O)(=O)NCC1CCN(Cc2cccc(F)c2)CC1 1.76%, COc1ccc(-c2nc(Cn3c(=O)cc(C)c4c(C)nn(-c5ccccc5)c43)c(C)o2)cc1OC 6.04%, COc1ccc(CCN=C2SCC(=O)N2Cc2ccccc2)cc1OC -8.24% [at 102 µM], Cc1c(Cl)cccc1NC(=O)C(=O)NCCc1csc2nc(-c3ccccc3F)nn12 1.79%, CCOC(=O)c1cc2c(=O)n3ccccc3nc2n(CCCOC)c1=NC(=O)C(C)(C)Oc1ccc(Cl)cc1 -2.89%, CCCN(CCC)C(=O)Cn1c(=O)n(-c2ccc(Cl)cc2)c(=O)c2c3c(sc21)CCCCC3 8.07%, Cc1ccccc1-c1nc2scc(CCNC(=O)C(=O)Nc3ccc(F)cc3F)n2n1 5.22%, CCCN1CCN(CCCNC(=O)c2cnn(-c3ccc(C)cc3)c2-n2cccc2)CC1 -11.1%, Cc1ccc(NC(=O)c2cc3cc(C)ccc3n2C)cc1 -9.16%, O=C(NCCc1c[nH]c2ccccc12)C1CCN(Cc2ccc(Br)cc2)CC1 -6.03%, CCOC(=O)C1CCCN(C(=O)Cn2ncc3c(C)n(Cc4ccc(F)cc4)c(C)c3c2=O)C1 (stereo not drawn) 13%, COc1ccc(CC(=O)NC2CCSc3ccccc32)cc1OC (stereo not drawn) -4.72% [at 102 µM], O=C1C=C(c2cccc(Br)c2)C[C@@H](c2ccc(F)cc2)C1 -5.82% [at 0.501 µM], COc1ccc(OC)c(NC(=O)CSC2=Nc3ccccc3C3=NC(CC(=O)NCc4ccc(F)cc4)C(=O)N23)c1 (stereo not drawn) -3.53%, O=C(NCc1ccc2c(c1)CCN2C(=O)c1ccccc1)c1ccccc1 -2.23%, COc1ccc(C(=O)N(Cc2ccccc2)c2ccc(C)cc2)cc1S(=O)(=O)N1CCOCC1 8.07% [at 0.501 µM], O=C(c1cc(C(=O)N2CCN(c3ccc(F)cc3)CC2)cc([N+](=O)[O-])c1)N1CCN(c2ccc(F)cc2)CC1 1.74% [at 0.501 µM], O=C(Cc1ccc(S(=O)(=O)N2CCOCC2)s1)NCCOc1ccccc1F -25.9% [at 12.7 µM], CCc1ccc(N(CC(=O)NCc2cccnc2)S(=O)(=O)c2ccccc2)cc1 11% [at 102 µM], Cc1ccccc1-c1cc(C(=O)NCC2CC2)n(CC2CC(c3cccnc3)=NO2)n1 (stereo not drawn) -3.05% [at 0.501 µM], COc1ccc(N(C)C(=O)CCS(=O)(=O)c2cccc3nsnc23)cc1 -39.4%, COc1cccc(Cn2c(SCc3ccc(C(=O)N4CCCCC4)cc3)nc3ccncc32)c1 -21.9%, O=C(NCCc1ccc(Cl)cc1)c1ccc2nc(CCc3ccccc3)oc2c1 -0.672%, COc1cc(NS(=O)(=O)c2cccs2)cc(OC)c1 14.3%, Cc1ccc(-c2nc(CS(=O)(=O)CC(=O)NCc3ccccc3Cl)c(C)o2)cc1 -6.32%, CC(=O)Cn1cnc2c(cnn2-c2ccccc2)c1=O 1.7% [at 102 µM], CCOC(=O)c1ccccc1NC(=O)CCc1c(C)nc2c(c1C)c(=O)n(C)c(=O)n2C 4.26%, O=S(=O)(N1CCOCC1)N1CCN(c2ccccc2F)CC1 0.689% [at 102 µM], COc1ccc(OC)c(NC(=O)CSc2nc3cccnc3n2C)c1 -2.8% [at 12.7 µM], N#C/C(=C\N1CCOCC1)S(=O)(=O)c1ccc(Cl)cc1 20.1%, CCOc1ccc(/C=C/C(=O)N(CC)CC(=O)NCc2cccs2)cc1OC 7.69% [at 2.33 µM], CCOC(=O)N1CCN(C(=O)c2cn(C)c3ccc(S(=O)(=O)N4CCCC4)cc3c2=O)CC1 -3.84%, COC(=O)C1(C)CC1(c1ccccc1)c1ccccc1 (stereo not drawn) 48.6% [at 102 µM], CCOC(=O)N1CCN(CCC(=O)Nc2ccccc2)CC1 -0.171% [at 0.501 µM], Cc1c(CNC2CCCCC2)c(C(=O)O)c(C)n1Cc1cccc(Cl)c1 -3.25%, CCOc1ccc(-c2nonc2NC(=O)c2oc3ccc(CC)cc3c2C)cc1 71.8%, COc1ccc(N2C(=O)C3CCCN3C2c2cccs2)cc1 (stereo not drawn) 14.2% [at 102 µM], O=C(Nc1ccccc1C(=O)N1CCCCC1)c1ccco1 6.04% [at 102 µM], Cn1c(SCC(=O)NC2CCCCC2)nnc1-c1ccc(N)cc1 -1.06% [at 102 µM], COc1ccccc1/C=N/N1CCN(Cc2ccccc2Cl)CC1 7.68% [at 0.501 µM], COc1ccccc1CC(=O)Nc1ccc(S(=O)(=O)N2CCCC2)cc1 10.5% [at 102 µM], Cc1[nH]c2ccc(C(=O)N3CCN(C)CC3)cc2c1C 9.51% [at 102 µM], CC(C)(C)C(=O)CSc1ccc(S(=O)(=O)N2CCCC2)cn1 -13.9% [at 2.33 µM], CCOC(=O)CSC1=C(C#N)C(c2ccco2)C(C(=O)OCc2ccccc2)=C(C)N1 (stereo not drawn) -12%, Cc1cc(C(=O)N/N=C/c2ccc(N3CCOCC3)cc2)c(C)o1 -36.2% [at 102 µM], O=[N+]([O-])c1cc(Br)c(O)c(/C=N/Nc2nc3ccccc3s2)c1 115% [at 102 µM], O=C(Nc1ccccc1)c1cc2ccccc2[nH]1 9.33%, CCOc1ccc(-c2cc3nc(C4CCN(C(=O)OC(C)(C)C)CC4)c(C(=O)Nc4cccc(CC)c4)cn3n2)cc1 -6.19%

Potency, active:
COc1cc(-c2n[nH]c(=S)n2Cc2ccccc2)cc(OC)c1OC 3.55 µM, CCCCCC(=O)NC(=S)NNC(=O)c1ccc([N+](=O)[O-])cc1 8.91 µM, Cc1noc(/C=C/c2ccco2)c1S(=O)(=O)N1CCC(C(=O)N2CCc3ccccc32)CC1 44.7 µM, COC(=O)C1=C(C)NC(=O)/C1=C/c1ccc(CNS(=O)(=O)c2ccc(C)cc2)o1 50.1 µM, Oc1ccc(N=Cc2c(O)ccc3ccccc23)cc1 1 µM, O=S(=O)(Nc1ccc2nc(-c3ccco3)[nH]c2c1)c1ccccc1 31.6 µM, C/C(=C\C(=O)c1ccccc1)Nc1cccc(O)c1 50.1 µM, CCC1OC(c2ccc([N+](=O)[O-])cc2)=Nc2ccccc21 (stereo not drawn) 44.7 µM, COc1ccc(C2OC(=O)CC2C(=O)NC(C)C)cc1 (stereo not drawn) 28.2 µM, O=C(NCc1ccc(Cl)cc1)c1cc2c(nc3sccn32)s1 35.5 µM, CCc1nc(C)cn1S(=O)(=O)c1cc(OC)c(C)cc1C 44.7 µM, CCOc1ccc2nc(NCCNS(=O)(=O)c3ccccc3)c(C#N)cc2c1 50.1 µM, COc1ccc(-c2nnc(SCC(=O)Nc3cccnc3Cl)n2C)cc1 20 µM
